In PubChem BioAssay (EPA / NIEHS) one finds outcome and AC50 data, which are given here for 16 compounds.

One may read the AC50 as the concentration at which the activity in the assay is half-maximal.

Results filed as inconclusive are left out. Activity calls are given as the source filed them. How the source made its calls, unless noted: active means hit-call score of the fitted dose curve at least 0.9, where 1 is the maximum; inconclusive means response in the unintended direction; inactive means score below 0.9.

Assay [1] addresses Estrogen receptor beta (Homo sapiens) (UniProt Q92731). The assay is described as follows: OT_ER_ERbERb_1440: Odyssey Thera (OT) 24-hour HEK293T Protein-Complementation Assay for Estrogen Receptor-beta/-beta Homodimer (AID 2283380).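 Further: fluorescence gain from ER beta LBD homodimer complementation read by laser scanning cytometry; scored as signal increase over DMSO baseline for both agonists and antagonists.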 In outline:
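Fluorescence increase, nuclear for agonists or whole-cell for antagonists, relative to DMSO vehicle, quantified by laser scanning cytometer after fixation and Draq5 staining. Readout from 24 h treatment of HEK293T cells carrying complementation-paired ER beta LBD (aa 310-547).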

The target in assay [2] is Estrogen receptor (Homo sapiens) (UniProt P03372). The assay is described as follows: OT_ERa_GFPERaERE_0480: Odyssey Thera (OT) 8-hour HeLa Transcription Induction Assay for Estrogen Receptor (AID 2283381; active means hit-call score of the fitted dose curve at least 0.9, where 1 is the maximum; inactive means score below 0.9). A digest of the protocol: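 HeLa cells dosed with compound and imaged by fluorescence microscopy at 8 h; GFP induction from an ERE reporter quantified by high-content image analysis and fitted as gain of signal against DMSO baseline.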

Assay [3] shares this target. Description: OT_ERa_GFPERaERE_0120: Odyssey Thera (OT) 2-hour HeLa Transcription Induction Assay for Estrogen Receptor (AID 2283382). A digest of the protocol:
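HeLa cells were dosed with test chemical and read 2 hours later for GFP-ERα/ERE-linked fluorescent protein induction by fluorescence microscopy. Gain-of-signal was fitted relative to DMSO baseline, quantified by high content image analysis.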

Assay [4] has as its target Retinoic acid receptor RXR-alpha (Homo sapiens) (UniProt P19793). The assay is described as follows: OT_NURR1_NURR1RXRa_1440: Odyssey Thera (OT) 24-hour HEK293T Protein Complementation Assay for Nurr1/retinoid X receptor (RXR) (AID 2283386). A digest of the protocol: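 HEK293T cells were dosed with compound and read 24 h later by fluorescence intensity in a protein-fragment complementation format, where Nurr1–RXRα interaction reconstitutes a split reporter. Activity was fitted as gain of signal relative to DMSO baseline.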

The target in assay [5] is Peroxisome proliferator-activated receptor gamma (Homo sapiens) (UniProt P37231). The assay is described as follows: OT_PPARg_PPARgSRC1_0480: Odyssey Thera (OT) 8-hour Protein-Complementation Assay for Peroxisome Proliferator-activated Receptor Gamma / SRC-1 Co-activator (AID 2283387).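 Further: nuclear to cytoplasmic split Venus YFP fluorescence ratio reporting PPARg SRC-1 interaction.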 A digest of the protocol:
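Split-YFP (IFP1/IFP2) PPARg/SRC-1 reporter, HEK293T, 37 °C, 5% CO2; 8 h compound; formaldehyde fix + Draq5; high-content imaging, N/C ratio, ≥350 cells/image, positive direction vs DMSO.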

Assay [6] shares this target. The assay is described as follows: OT_PPARg_PPARgSRC1_1440: Odyssey Thera (OT) 24-hour Protein-Complementation Assay for Peroxisome Proliferator-activated Receptor Gamma/ SRC-1 Co-activator (AID 2283388).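 Further: nuclear to cytoplasmic ratio of reconstituted Venus YFP fluorescence in fixed imaged cells.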 In outline:
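Readout: nuclear-to-cytoplasmic 488 nm fluorescence ratio, ≥350 cells per image, 8 images per well, after 24 h compound exposure of HEK293T expressing PPARg/SRC-1 split-YFP fusions. Activity fitted in positive direction against DMSO.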

In assay [7] the target is Bile acid receptor (Homo sapiens) (UniProt Q96RI1). The assay is described as follows: OT_FXR_FXRSRC1_0480: Odyssey Thera (OT) 8-hour HEK293T Protein-Complementation Assay for Farnesoid X receptor/SRC-1 Co-activator (AID 2283383). In outline:
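HEK293T cells expressing FXR and SRC-1 fused to reporter fragments were dosed with compound for 8 h; fluorescence from the reconstituted reporter marked co-activator recruitment. Gain of signal was fitted against the DMSO baseline.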

The target in assay [8] is Retinoic acid receptor RXR-alpha (Homo sapiens) (UniProt P19793). Description: OT_NURR1_NURR1RXRa_0480: Odyssey Thera (OT) 8-hour HEK293T Protein Complementation Assay for Nurr1/retinoid X receptor (RXR) (AID 2283385). A digest of the protocol: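 HEK293T cells expressing Nurr1 and RXRα fused to reporter fragments were dosed with compound for 8 hours. Complex formation was read as fluorescence intensity and analysed as gain of signal against DMSO as baseline.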

Assay [9] deals with Agonist Androgen Response Element (ARE), AR (gene 367) (UniProt P10275). The assay is described as follows: OT_AR_ARELUC_AG_1440: Odyssey Thera (OT) 24-hour CHO-K1 Luciferase Assay for Agonist Androgen Response Element (ARE) (AID 2283379). In outline: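 Agonist mode, 24 h exposure in CHO-K1 ARE-luciferase cells; values reflect luminescence induction over vehicle.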
Assay [10] can be described thus: CEETOX_H295R_11DCORT: CeeTox H295R High-throughput Steroidogenesis Assay for 11-Deoxycortisol (11DCORT) (AID 2283432; active means hit-call score of the fitted dose curve at least 0.9, where 1 is the maximum; inactive means score below 0.9;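 on AC50: 11-deoxycortisol secreted into the medium measured by LC-MS/MS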). Conditions: actives raise or lower the signal. In outline:
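Steroidogenesis in human H295R cells: 48 h chemical exposure after forskolin priming, 11-deoxycortisol measured by LC-MS/MS.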

Assay [11] in a line: CEETOX_H295R_OHPREG: CeeTox H295R High-throughput Steroidogenesis Assay for OH-Pregnenolone (OHPREG) (AID 2283434; active means hit-call score of the fitted dose curve at least 0.9, where 1 is the maximum; inactive means score below 0.9). The settings on record: actives raise or lower the signal. A digest of the protocol: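 Hormone levels in spent medium were measured by tandem mass spectrometry following liquid-liquid extraction. Cells (H295R) had been forskolin-stimulated (10 uM, 48 h) before a 48 h chemical exposure at 0.1% DMSO, with activity fitted in both directions against DMSO.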

The nature of assay [12]: CEETOX_H295R_OHPROG: CeeTox H295R High-throughput Steroidogenesis Assay for OH-Progesterone (OHPROG) (AID 2283435; active means hit-call score of the fitted dose curve at least 0.9, where 1 is the maximum; inactive means score below 0.9). The settings on record: actives raise or lower the signal. A digest of the protocol: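 H295R human adrenal cells were prestimulated 48 h with 10 uM forskolin, then exposed 48 h to test chemical (0.1% DMSO final). 17alpha-hydroxyprogesterone in medium was measured by HPLC-MS/MS after MTBE extraction; bidirectional fitting vs DMSO.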

A short description of assay [13]: CEETOX_H295R_CORTIC: CeeTox H295R High-throughput Steroidogenesis Assay for Corticosterone (CORTIC) (AID 2283437; active means hit-call score of the fitted dose curve at least 0.9, where 1 is the maximum; inactive means score below 0.9;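 further: corticosterone secreted into medium quantified by mass spectrometry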). Conditions: actives raise or lower the signal. In outline: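 Corticosterone secreted into medium is measured by reverse-phase HPLC with tandem MS following liquid-liquid extraction. Cells are forskolin-stimulated (10 uM, 48 h) before 48 h test exposure; activity fitted in both directions against DMSO.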

The nature of assay [14]: CEETOX_H295R_CORTISOL: CeeTox H295R High-throughput Steroidogenesis Assay for Cortisol (AID 2283438; active means hit-call score of the fitted dose curve at least 0.9, where 1 is the maximum; inactive means score below 0.9;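 further: cortisol secreted into medium quantified by LC-MS/MS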). The settings on record: actives raise or lower the signal. A digest of the protocol: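 H295R human adrenal cells were prestimulated 48 h with 10 uM forskolin, then exposed 48 h to test chemical (0.1% DMSO final). Medium cortisol was quantified by HPLC-MS/MS after MTBE extraction; bidirectional fitting relative to DMSO baseline.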

Assay [15] can be described thus: CEETOX_H295R_DOC: CeeTox H295R High-throughput Steroidogenesis Assay for DOC (AID 2283439; active means hit-call score of the fitted dose curve at least 0.9, where 1 is the maximum; inactive means score below 0.9). The settings on record: actives raise or lower the signal. In outline:
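H295R adrenal cells prestimulated 48 h with 10 uM forskolin, then exposed 48 h to test chemical (0.1% DMSO final). Medium 11-deoxycorticosterone extracted with MTBE, quantified by HPLC-MS/MS; bidirectional fit versus DMSO baseline; MTT viability in same wells.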

The nature of assay [16]: CEETOX_H295R_ESTRADIOL: CeeTox H295R High-throughput Steroidogenesis Assay for Estradiol (AID 2283440; active means hit-call score of the fitted dose curve at least 0.9, where 1 is the maximum; inactive means score below 0.9;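 further: estradiol secreted into medium quantified by LC-MS/MS after dansyl derivatisation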). Conditions: actives raise or lower the signal. A digest of the protocol: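 H295R, 48 h forskolin (10 uM) prestim → 48 h compound, 0.1% DMSO final. Estradiol in medium: MTBE extraction, dansyl chloride derivatization, LC-MS/MS. Fit bidirectional vs DMSO baseline; MTT viability in same wells.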

Assay [17] can be described thus: CEETOX_H295R_ESTRONE: CeeTox H295R High-throughput Steroidogenesis Assay for Estrone (AID 2283441; active means hit-call score of the fitted dose curve at least 0.9, where 1 is the maximum; inactive means score below 0.9;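 further: estrone secreted into medium measured by LC-MS/MS after dansyl derivatization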). The settings on record: actives raise or lower the signal. In outline: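 H295R cells; 48 h forskolin (10 uM) prestimulation; 48 h compound exposure, 0.1% DMSO final. Medium estrone: MTBE extraction, dansyl derivatization, HPLC-MS/MS. Bidirectional fit vs DMSO.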

Chain of Peroxisome proliferator-activated receptor gamma (Homo sapiens) (P37231 whole entry, looked up): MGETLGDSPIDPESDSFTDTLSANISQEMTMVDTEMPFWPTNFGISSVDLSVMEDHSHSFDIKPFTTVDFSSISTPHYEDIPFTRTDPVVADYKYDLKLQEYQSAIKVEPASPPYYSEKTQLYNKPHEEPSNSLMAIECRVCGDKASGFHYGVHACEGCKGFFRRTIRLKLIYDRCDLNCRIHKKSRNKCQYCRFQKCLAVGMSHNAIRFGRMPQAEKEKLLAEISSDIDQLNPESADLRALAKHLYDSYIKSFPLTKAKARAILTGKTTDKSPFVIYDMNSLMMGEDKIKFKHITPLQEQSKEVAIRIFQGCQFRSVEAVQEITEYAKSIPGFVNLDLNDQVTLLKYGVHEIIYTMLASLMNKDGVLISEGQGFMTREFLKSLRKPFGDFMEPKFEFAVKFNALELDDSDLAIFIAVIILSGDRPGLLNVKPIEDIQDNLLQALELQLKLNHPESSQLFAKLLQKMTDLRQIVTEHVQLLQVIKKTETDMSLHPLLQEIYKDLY
Chain of Estrogen receptor beta (Homo sapiens) (Q92731 whole entry, looked up, the tested form may be a part): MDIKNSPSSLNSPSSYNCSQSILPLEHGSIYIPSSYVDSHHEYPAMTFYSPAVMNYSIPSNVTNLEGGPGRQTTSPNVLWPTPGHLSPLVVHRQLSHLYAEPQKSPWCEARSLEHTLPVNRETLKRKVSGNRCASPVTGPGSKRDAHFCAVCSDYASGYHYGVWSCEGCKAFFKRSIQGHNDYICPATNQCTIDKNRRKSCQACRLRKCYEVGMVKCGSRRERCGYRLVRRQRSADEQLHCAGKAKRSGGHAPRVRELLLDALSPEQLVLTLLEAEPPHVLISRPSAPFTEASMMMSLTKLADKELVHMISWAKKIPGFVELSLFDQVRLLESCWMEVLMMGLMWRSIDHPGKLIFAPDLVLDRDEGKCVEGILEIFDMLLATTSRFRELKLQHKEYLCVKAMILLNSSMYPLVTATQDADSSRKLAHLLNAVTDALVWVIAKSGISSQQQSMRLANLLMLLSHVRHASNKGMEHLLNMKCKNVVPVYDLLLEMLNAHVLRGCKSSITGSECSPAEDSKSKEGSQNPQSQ
Chain of Agonist Androgen Response Element (ARE), AR (gene 367) (P10275 whole entry, looked up): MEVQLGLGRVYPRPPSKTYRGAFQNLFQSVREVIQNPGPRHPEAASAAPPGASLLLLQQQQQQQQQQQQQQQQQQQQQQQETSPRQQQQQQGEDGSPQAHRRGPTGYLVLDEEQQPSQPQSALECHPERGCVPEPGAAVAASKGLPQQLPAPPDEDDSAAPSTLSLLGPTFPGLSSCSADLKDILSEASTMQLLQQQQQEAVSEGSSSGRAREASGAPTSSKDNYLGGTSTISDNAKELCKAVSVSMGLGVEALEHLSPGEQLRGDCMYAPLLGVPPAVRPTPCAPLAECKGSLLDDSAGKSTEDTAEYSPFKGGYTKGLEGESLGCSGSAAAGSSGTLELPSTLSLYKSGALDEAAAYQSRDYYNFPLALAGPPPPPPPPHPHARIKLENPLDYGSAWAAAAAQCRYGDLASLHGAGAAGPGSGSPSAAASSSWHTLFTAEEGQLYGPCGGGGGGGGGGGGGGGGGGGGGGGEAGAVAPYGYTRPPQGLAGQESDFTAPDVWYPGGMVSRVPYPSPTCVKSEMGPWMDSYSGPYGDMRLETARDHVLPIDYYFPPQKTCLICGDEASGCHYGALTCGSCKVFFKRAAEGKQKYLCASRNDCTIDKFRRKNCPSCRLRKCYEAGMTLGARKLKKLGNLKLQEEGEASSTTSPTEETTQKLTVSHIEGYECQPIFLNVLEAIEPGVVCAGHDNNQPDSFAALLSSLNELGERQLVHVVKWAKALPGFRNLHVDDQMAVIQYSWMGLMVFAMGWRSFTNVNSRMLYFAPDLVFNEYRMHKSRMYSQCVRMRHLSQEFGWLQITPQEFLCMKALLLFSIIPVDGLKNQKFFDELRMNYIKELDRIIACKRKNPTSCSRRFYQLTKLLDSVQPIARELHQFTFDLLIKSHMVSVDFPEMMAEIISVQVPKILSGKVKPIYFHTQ
Chain of Bile acid receptor (Homo sapiens) (Q96RI1 whole entry, looked up, the tested form may be a part): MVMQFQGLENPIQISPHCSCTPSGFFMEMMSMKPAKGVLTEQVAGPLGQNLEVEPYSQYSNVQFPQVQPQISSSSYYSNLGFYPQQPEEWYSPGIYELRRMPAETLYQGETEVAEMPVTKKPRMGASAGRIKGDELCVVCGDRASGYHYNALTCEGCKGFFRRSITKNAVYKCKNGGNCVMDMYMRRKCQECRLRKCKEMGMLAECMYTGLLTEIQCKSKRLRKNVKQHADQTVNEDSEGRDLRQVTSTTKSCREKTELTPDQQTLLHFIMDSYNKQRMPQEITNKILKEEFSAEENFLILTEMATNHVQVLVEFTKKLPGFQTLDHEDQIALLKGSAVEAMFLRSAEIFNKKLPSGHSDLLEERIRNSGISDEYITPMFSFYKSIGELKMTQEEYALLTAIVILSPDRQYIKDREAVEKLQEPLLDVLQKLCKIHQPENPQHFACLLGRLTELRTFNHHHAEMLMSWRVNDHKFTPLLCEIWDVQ
Chain of Estrogen receptor (Homo sapiens) (P03372 whole entry, looked up): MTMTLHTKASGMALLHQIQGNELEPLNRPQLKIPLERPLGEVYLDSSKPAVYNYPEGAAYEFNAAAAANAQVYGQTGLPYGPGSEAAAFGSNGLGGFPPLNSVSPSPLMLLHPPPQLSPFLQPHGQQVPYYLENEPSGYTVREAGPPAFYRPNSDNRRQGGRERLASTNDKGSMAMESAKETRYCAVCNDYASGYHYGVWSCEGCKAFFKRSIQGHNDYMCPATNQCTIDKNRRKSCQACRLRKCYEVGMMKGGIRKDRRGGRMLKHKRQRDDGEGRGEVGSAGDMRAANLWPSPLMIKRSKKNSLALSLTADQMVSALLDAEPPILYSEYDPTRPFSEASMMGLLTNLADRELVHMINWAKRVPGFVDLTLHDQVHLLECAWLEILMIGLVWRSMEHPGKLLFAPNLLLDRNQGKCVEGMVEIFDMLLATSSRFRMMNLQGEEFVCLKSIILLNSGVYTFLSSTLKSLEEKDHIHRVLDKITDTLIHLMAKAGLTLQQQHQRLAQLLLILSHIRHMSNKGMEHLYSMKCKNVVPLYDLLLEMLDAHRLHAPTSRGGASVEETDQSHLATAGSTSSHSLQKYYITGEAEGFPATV
Chain of Retinoic acid receptor RXR-alpha (Homo sapiens) (P19793 whole entry, looked up, the tested form may be a part): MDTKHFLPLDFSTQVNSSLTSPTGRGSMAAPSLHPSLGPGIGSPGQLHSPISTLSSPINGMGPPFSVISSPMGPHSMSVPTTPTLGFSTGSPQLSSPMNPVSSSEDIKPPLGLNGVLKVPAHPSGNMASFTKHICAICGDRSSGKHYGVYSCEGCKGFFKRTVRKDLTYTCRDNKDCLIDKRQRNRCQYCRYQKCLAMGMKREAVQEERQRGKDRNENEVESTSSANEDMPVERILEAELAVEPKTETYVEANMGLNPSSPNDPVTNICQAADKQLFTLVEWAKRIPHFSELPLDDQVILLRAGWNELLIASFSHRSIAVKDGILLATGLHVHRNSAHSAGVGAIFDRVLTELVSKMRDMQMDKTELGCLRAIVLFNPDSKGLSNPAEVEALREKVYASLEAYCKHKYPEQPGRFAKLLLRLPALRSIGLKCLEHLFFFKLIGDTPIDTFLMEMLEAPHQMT

For `CC(C)COC(=O)CC(C(=O)OCC(C)C)S(=O)(=O)O` (stereo not given), the call in assay [1], in assay [2], in assay [3], in [4], in [5] and in [6] was inactive.

Regarding `CCc1occc(=O)c1O`, the compound was classed as inactive in assay [2], in [3], in assay [7], in assay [8], in [4] and in assay [5]. For the same compound, in [6], the call was inactive.

As to `Cc1c(C(=O)c2c[nH]n(C)c2=O)ccc(S(C)(=O)=O)c1C1=NOCC1`, the outcome in assay [9], in assay [2], in [3], in assay [4] and in assay [5] was inactive.

Regarding `CCCCNC(=S)NCCCC`, the call in assay [2], in assay [3], in [7], in assay [8], in [4] and in assay [5] was inactive.

Consider `CCCCCCOc1ccc(N)cc1`, for which the call in assay [2], in assay [3], in assay [7], in assay [8], in [4] and in assay [5] was inactive. Moreover, the compound was classed as inactive in assay [6].

As for `C=C[C@@]1(C)CC(=O)[C@]2(O)[C@@]3(C)[C@@H](O)CCC(C)(C)[C@@H]3[C@H](O)[C@H](OC(C)=O)[C@@]2(C)O1`, the AC50 in [1] is 27400 nM (active); in assay [2], 89100 nM (active); in assay [4], 396 nM (active); in [10], 510 nM (active); in assay [11] it was 817 nM (active); in [12] it was 799 nM (active). Also, the AC50 in assay [13] was 609 nM (active); in assay [14], 726 nM (active); in assay [15], 418 nM (active); in [16], 774 nM (active); in assay [17], 719 nM (active). Further, the compound was called inactive in assay [3], in [5] and in [6].

On to `CCCCC(=O)O`, for which the call in [1], in assay [2], in assay [3], in assay [7], in assay [4] and in assay [5] was inactive.

Turning to `CCCCC(CC)COS(=O)(=O)O` (stereo not given), the outcome in assay [2], in assay [3], in [7] and in [4] was inactive.

As to `CCCCC(CC)COC(=O)/C=C/c1ccc(OC)cc1` (stereo not given), the outcome in assay [9], in assay [2], in [3], in assay [4] and in assay [6] was inactive.

Consider `CC(=O)OCc1ccccc1`, for which the compound was called inactive in [9], in assay [2], in assay [3], in [5] and in assay [6].

On to `CCC1COC(=O)O1` (stereo not given), for which the call in [2], in [3], in [7], in assay [4], in assay [5] and in assay [6] was inactive.

As for `CC(=O)OC1CCCCC1C(C)(C)C` (stereo not given), the call in [9], in assay [2], in assay [3], in assay [4], in [5] and in [6] was inactive.

For `CC(C)c1cc(C(C)C)cc(C(C)C)c1`, the result in assay [1], in [2], in [3] and in [5] was inactive.

`O=S(=O)(O)c1ccc(N=Nc2c(O)ccc3ccccc23)cc1`: the call in assay [1], in [2], in assay [3], in assay [4], in [5] and in [6] was inactive.

Regarding `CCN1CN(CC)CN(CC)C1`, the result in assay [1], in assay [2], in assay [3], in assay [7], in [5] and in assay [10] was inactive. The outcome in assay [11], in assay [12], in [13], in assay [14], in [15] and in assay [16] was inactive. The result in assay [17] was inactive.

For the compound `CC(=O)/C=C/C1C(C)=CCCC1(C)C` (stereo not given), the compound was classed as inactive in assay [2], in assay [3], in assay [7], in assay [4] and in assay [5].
